Compound activity as filed in PubChem.
MARV entry inh = inhibitors of Marburg virus binding or cell entry; Potency, µM (series often up to 37.8 µM), actives largely listed as inhibitors; 300,000 tested, 1.8% active; Marburg virus pseudotyped entry inhibition, cell reporter; AID 540276; calls by dose curve; tested in HEK293 cells
LASV entry inh = inhibitors of Lassa virus binding or cell entry | Lassa virus pseudotype entry inhibition, cell reporter | Potency, µM (top dose mostly 37.9 µM), most hits filed as inhibitors | 300,000 tested, 1.2% active; calls by dose curve; tested in HEK293 cells; note: nearly all actives have a fitted effect of over 50% in size
VACV mCherry inh = vaccinia inhibition (mCherry reporter) | Vaccinia virus mCherry reporter infection, fluorescence | Potency, µM (doses to about 36.5 µM), most hits filed as inhibitors | 310,000 tested, 0.63% active | AID 720579; calls by dose curve; tested in A549 cells; note: nearly all actives have a fitted effect of over 35% in size
VACV Venus inh = inhibitors of vaccinia virus (Venus reporter); 330,000 tested, 0.46% active; Potency, µM (doses to about 36.5 µM), most hits filed as inhibitors; Vaccinia virus Venus reporter expression, fluorescence; calls by dose curve; tested in A549 cells; note: nearly all actives have a fitted effect of over 30% in size
HCV inh = blocks hepatitis C virus; Potency, µM (series often up to 41.8 µM), actives largely listed as inhibitors; AID 651820; Huh7.5.1 HCVcc-Cre infection, luciferase reporter, 44 h; 340,000 tested, 3.4% active; active = well fitted inhibition curve with a large enough effect; inconclusive = small, poorly fitted or top-dose-only effect, or another doubt; inactive = no such curve, though single readings can be large or run the other way
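A cell-based infection assay in which seeded cells (1,000 per well) receive test compound after 4 h, are inoculated with HCVcc-Cre at approximately 0.5 moi, and are incubated 44 h before luminescence detection.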
Numbers stand for hits; [ ] = dose if it differs, or a comment. Sampled rows, rich in hits. Any-hit rate of the full collection: about 4.6%.

What do the screens show for `Cc1ccccc1C(=O)OCc1cc(=O)n2nc(C3CC3)sc2n1`?
LASV entry inh: inactive; VACV mCherry inh: inactive; VACV Venus inh: inactive

Results for O=c1c2ccccc2[se]n1-c1ccccc1 ?
MARV entry inh: 18µM; LASV entry inh: 15µM; VACV mCherry inh: inactive; VACV Venus inh: inactive; HCV inh: inactive[8.37 µM]

What do the screens show for `O=C1[C@H]2[C@@H]3[C@@H](O)[C@H](O)CC(=NOCc4ccccc4)[C@@H]3CC[C@H]2C(=O)N1Cc1ccc2c(c1)OCO2`?
MARV entry inh: inactive; LASV entry inh: inconclusive

What do the screens show for `Cc1ccccc1N1CCN(C2CCCN(C(=O)c3cn4cccc(C)c4n3)C2)CC1` (stereo not drawn)?
HCV inh: 11µM

Results for CC(=O)Nc1ccc(/C=C/c2ccncc2)cc1 ?
VACV mCherry inh: inactive; VACV Venus inh: inactive

What do the screens show for `COc1ccc(-c2csc(NC(=O)C3COc4ccccc4O3)n2)cc1OC` (stereo not drawn)?
VACV mCherry inh: inactive; VACV Venus inh: inactive; HCV inh: 11µM

Results for C/C(=N\NC(=O)c1cc(Br)ccc1O)c1ccccn1 ?
MARV entry inh: inactive; LASV entry inh: inactive; VACV mCherry inh: inconclusive; VACV Venus inh: inactive; HCV inh: inactive

How did CN(C)c1nc(N/N=C\c2ccc(Cl)c([N+](=O)[O-])c2)nc(Nc2ccc(F)cc2)n1 do in these assays?
MARV entry inh: inconclusive; LASV entry inh: inactive; VACV mCherry inh: inactive; VACV Venus inh: inactive; HCV inh: 22.4µM

Results for CCOC(=O)c1cnc(SC)nc1Oc1cccc(NS(=O)(=O)c2ccccc2)c1 ?
MARV entry inh: inactive; LASV entry inh: inactive; HCV inh: 10µM

How did O=C(CSc1cnc2ccccc2n1)c1ccc(F)cc1 do in these assays?
MARV entry inh: inconclusive; LASV entry inh: 5.8µM; HCV inh: inactive

Results for C[C@H]1[C@@H](C(=O)N2CCCC2)CC(=NOCc2ccccc2)C(=NOCc2ccccc2)C[C@H]1c1ccccc1 ?
MARV entry inh: inactive; LASV entry inh: inconclusive

What do the screens show for `Cc1nn(CCC(N)=O)c2nc(-c3cccs3)cc(C(F)(F)F)c12`?
MARV entry inh: inconclusive; LASV entry inh: inconclusive; VACV mCherry inh: inactive; VACV Venus inh: inactive; HCV inh: 10µM

What do the screens show for `Cc1cc(/C=c2\sc3nc4ccccc4n3c2=O)c(C)n1-c1ccc(C(=O)O)cc1`?
MARV entry inh: inactive; LASV entry inh: inactive; VACV mCherry inh: inactive; VACV Venus inh: inactive; HCV inh: inactive

Results for COc1ccc(Nc2nc(NC(C)(C)C)nc(N3CCCC3)n2)c(OC)c1 ?
MARV entry inh: 5.17µM; LASV entry inh: inactive; HCV inh: 5.62µM

How did Cc1cc(Br)ccc1NC(=O)CN(C)C(=O)c1cccc(S(=O)(=O)N2CCN(C)CC2)c1 do in these assays?
HCV inh: inactive

How did CCn1nc(C)c(CNC(=O)c2cc(COc3ccccc3SC)on2)c1C do in these assays?
MARV entry inh: inactive; LASV entry inh: inactive; VACV mCherry inh: inactive; VACV Venus inh: inactive; HCV inh: 12.6µM

What do the screens show for `COCc1c(C(=O)NCC2CCCN(C)C2)cnn1-c1ncc2c(n1)-c1ccccc1CCC2` (stereo not drawn)?
VACV mCherry inh: inactive; VACV Venus inh: inactive

What do the screens show for `COCCNc1c(-c2ccc(OC)c(OC)c2)nc2ccc(Cl)cn12`?
HCV inh: inactive

What do the screens show for `O=C(/C=C/c1ccc(Cl)cc1)c1ccc([N+](=O)[O-])o1`?
VACV mCherry inh: 8.9µM; VACV Venus inh: 10µM; HCV inh: inactive[8.37 µM]

How did CC[C@H]1C(=O)OC[C@@H]1Cc1cncn1C do in these assays?
MARV entry inh: inactive

What do the screens show for `c1ccc2c(c1)OCC(c1csc3ncnc(N4CCOCC4)c13)O2` (stereo not drawn)?
MARV entry inh: inactive; LASV entry inh: inactive; VACV mCherry inh: inactive; VACV Venus inh: inactive; HCV inh: inactive

How did Cc1ccc(OCC(O)Cn2c(=N)n(Cc3ccccc3)c3ccccc32)cc1 (stereo not drawn) do in these assays?
MARV entry inh: inconclusive; LASV entry inh: inconclusive; VACV mCherry inh: 11µM; VACV Venus inh: 14µM; HCV inh: inconclusive

How did CC(=O)Nc1ccc(S(=O)(=O)NCCC(=O)N2CCN(C(c3ccccc3)c3ccccc3)CC2)cc1 do in these assays?
MARV entry inh: inactive; LASV entry inh: 0.316µM; VACV mCherry inh: inactive; VACV Venus inh: inactive; HCV inh: inactive

How did O=C(NCCN1CCCCC1)c1ccc(Cn2c(SCc3cccc(F)c3)nc3cccnc32)cc1 do in these assays?
MARV entry inh: 4.5µM; VACV mCherry inh: inactive; VACV Venus inh: inactive

How did Oc1ccc(C23CCCC2C2(CCCC2)c2ccc(O)cc2O3)c(O)c1 (stereo not drawn) do in these assays?
HCV inh: 10µM

What do the screens show for `Cc1ccc(Cc2c(C)nc3nc(SCC(=O)NCCCN4CCOCC4)nn3c2C)cc1`?
MARV entry inh: 8.9µM; LASV entry inh: inactive; VACV mCherry inh: inactive; VACV Venus inh: inactive; HCV inh: inactive

How did COc1ccccc1N(CC(=O)Nc1ccccc1F)S(C)(=O)=O do in these assays?
MARV entry inh: inactive; LASV entry inh: inconclusive; VACV mCherry inh: inactive; VACV Venus inh: inactive

Results for COc1cccc2c1C(=O)c1c(O)c3c(c(O)c1C2=O)CC(O)(C(=O)CO)CC3OC1CC(N(C)C)C(O)C(C)O1 (stereo not drawn) ?
MARV entry inh: inconclusive; LASV entry inh: inconclusive; VACV mCherry inh: inactive; VACV Venus inh: inactive; HCV inh: inconclusive

How did Cc1oc2c(cc(NS(=O)(=O)c3ccc4c5c(cccc35)C(=O)N4)c3ccccc32)c1C(=O)OC(C)C do in these assays?
MARV entry inh: inactive; LASV entry inh: inconclusive; HCV inh: inconclusive

How did Cc1cc(Br)ccc1NC(=O)C1(S(=O)(=O)c2ccc(Cl)cc2)CC1 do in these assays?
MARV entry inh: inactive; LASV entry inh: inactive; VACV mCherry inh: inactive; VACV Venus inh: inactive

What do the screens show for `COc1cccc(NC(=O)CSc2nc3ccccc3nc2N2CCOCC2)c1`?
MARV entry inh: inconclusive; LASV entry inh: 7.1µM; VACV mCherry inh: inactive; VACV Venus inh: inactive; HCV inh: inconclusive

Results for COc1ccc(-c2sc3ccccc3c2/C=C/c2ccc(N)cc2)cc1 ?
VACV mCherry inh: inconclusive; VACV Venus inh: inactive; HCV inh: inconclusive

How did O=C(Nc1ccc2c(c1)N(C1CCCC1)C(=O)c1ccccc1S2)c1ccc(F)cc1 do in these assays?
LASV entry inh: inconclusive; VACV mCherry inh: inactive; VACV Venus inh: inactive

Results for Cc1ccc(S(=O)(=O)N2CCN(c3nc(-n4cccn4)nc4ccccc34)CC2)cc1 ?
VACV mCherry inh: inactive; VACV Venus inh: inactive

What do the screens show for `Cc1cc(NC(=O)c2cccn2-c2nnc(N3CCCCC3)s2)ccc1Br`?
LASV entry inh: inactive; VACV mCherry inh: inactive; VACV Venus inh: inactive

How did C=CCn1cccc(/C=C/C(=O)c2ccc(C(C)(C)C)cc2)c1=S do in these assays?
MARV entry inh: inconclusive; LASV entry inh: 16.4µM; VACV mCherry inh: inconclusive; VACV Venus inh: inconclusive; HCV inh: 10µM

Results for CC(COc1cccc2ccccc12)CN1CCN(C)CC1 (stereo not drawn) ?
MARV entry inh: inconclusive; LASV entry inh: inconclusive; HCV inh: 5µM

What do the screens show for `CC1(C(=O)N/N=C/c2c(F)c(F)c(F)c(F)c2F)CC1(Cl)Cl` (stereo not drawn)?
MARV entry inh: inconclusive; LASV entry inh: inconclusive; VACV mCherry inh: inactive; VACV Venus inh: inactive; HCV inh: 11µM
